{"source": "PubChem BioAssay (NCI)", "note": "The panel holds about 79,000 compounds, 15% with a hit somewhere; the sample as a whole holds those more often. Active and inactive are the calls of the source. Cut-off read from the data, not from the text of the source: active = growth inhibition above about 70%; inactive = the rest.", "data": [{"experiment": "NCI Yeast Anticancer Drug Screen. Data for the bub3 strain (AID 167)", "conditions": "S. cerevisiae bub3 mutant strain, at 50.0 µM, active compounds read high", "in_short": "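Yeast carrying a defined mutation is treated with each compound, and growth is compared with that of vehicle-exposed cells to give inhibition.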", "values": [{"molecule": "C=CCNC(=O)c1ccc(OC)cc1", "growth inhibition": "-4.5% (inactive)"}, {"molecule": "O=C(Nc1cc(-c2ccccc2)[nH]n1)c1ccc(Cl)cc1", "growth inhibition": "-7.15% (inactive)"}, {"molecule": "O=[N+]([O-])c1ccc(N=Nc2ccccc2)cc1", "growth inhibition": "-5.2% (inactive)"}, {"molecule": "N=c1c(C(=O)OCc2ccccc2)ncc(CCl)n1O", "growth inhibition": "73.2% (active)"}, {"molecule": "CCOC(=O)c1cc(/C=C/c2ccc(Cl)cc2Cl)on1", "growth inhibition": "-36.1% (inactive)"}, {"molecule": "CC1NC(=O)NC1CCCCCC(=O)O", "note": "(stereo unspecified)", "growth inhibition": "4.6% (inactive)"}, {"molecule": "COc1ccc(C2OC(N)=C(O)C2=O)cc1OC", "note": "(stereo unspecified)", "growth inhibition": "-30.1% (inactive)"}, {"molecule": "Cc1nc2ccccc2c2nnc(SCC(=O)N(Cc3ccccc3)c3ccccc3)n12", "growth inhibition": "-3.9% (inactive)"}, {"molecule": "Cc1cc(NC(=O)CSCC(=O)O)no1", "growth inhibition": "-7.8% (inactive)"}, {"molecule": "N#CCCc1ccc(O)cc1", "growth inhibition": "-17.9% (inactive)"}, {"molecule": "Cc1cc(N2CCC(N3CCCC3)CC2)nc(/N=C(\\N)Nc2ccc(Cl)c(Cl)c2)n1", "growth inhibition": "4% (inactive)"}, {"molecule": "OC1OC(COC(c2ccccc2)(c2ccccc2)c2ccccc2)C(O)C(O)C1O", "note": "(stereo unspecified)", "growth inhibition": "-3.7% (inactive)"}, {"molecule": "NC(N)=Nc1cc2ccccc2c2ccccc12", "growth inhibition": "-3% (inactive)"}, {"molecule": "O=C(/C=C/C(=O)c1ccccc1)c1ccccc1", "growth inhibition": "36% (inactive)"}, {"molecule": "CSc1[nH]c(=O)ncc1F", "growth inhibition": "-2.3% (inactive)"}, {"molecule": "CCOC(=O)CNN", "growth inhibition": "-14.8% (inactive)"}, {"molecule": "CCC(C)(C)C1CCC(O)CC1", "note": "(stereo unspecified)", "growth inhibition": "-5.15% (inactive)"}, {"molecule": "Cc1c(O)cccc1O", "growth inhibition": "-8.2% (inactive)"}, {"molecule": "C/C(=C\\c1cc(Cl)ccc1OCC(=O)O)[N+](=O)[O-]", "growth inhibition": "40.8% (inactive)"}, {"molecule": "COc1cccc(/C=N/NC(=S)NC2CC3CCC2C3)c1O", "note": "(stereo unspecified)", "growth inhibition": "-13.9% (inactive)"}, {"molecule": "Cc1cc(OCCO)cc(C)c1Cl", "growth inhibition": "-10.5% (inactive)"}, {"molecule": "CC(C)CCOC(=O)c1ccccc1", "growth inhibition": "-29.1% (inactive)"}, {"molecule": "COC(=O)/C=C/C(=O)NC(N)=O", "growth inhibition": "-17.2% (inactive)"}, {"molecule": "O=[N+]([O-])c1ccc(O)c(S(=O)(=O)O)c1", "growth inhibition": "-0.45% (inactive)"}, {"molecule": "O=c1cc(-c2ccccc2)[nH]c(=S)[nH]1", "growth inhibition": "9.1% (inactive)"}, {"molecule": "CC(C)C1CCCCC1O", "note": "(stereo unspecified)", "growth inhibition": "-1.4% (inactive)"}, {"molecule": "CCOc1ccc(Br)cc1/C=N\\N=C\\c1cc(Br)ccc1OCC", "growth inhibition": "4.25% (inactive)"}, {"molecule": "CCCNC(=O)c1ccc(S(N)(=O)=O)cc1", "growth inhibition": "2.55% (inactive)"}, {"molecule": "O=C(O)CNC(=O)c1ccccc1", "growth inhibition": "-25% (inactive)"}, {"molecule": "O=C(O)CCC(NC(=O)OCc1ccccc1)C(=O)O", "note": "(stereo unspecified)", "growth inhibition": "-21.2% (inactive)"}, {"molecule": "O=C(N/N=C/c1ccccc1O)Nc1nn[nH]n1", "growth inhibition": "0.85% (inactive)"}, {"molecule": "CC1CCC(C(=O)O)N1", "note": "(stereo unspecified)", "growth inhibition": "-3.2% (inactive)"}, {"molecule": "CCCCNC1(C#N)CCN(Cc2ccccc2)CC1", "growth inhibition": "-1.25% (inactive)"}, {"molecule": "O=C1OC(=O)C2C1C1(Cl)C(Cl)=C(Cl)C2(Cl)C2C(=O)OC(=O)C21", "note": "(stereo unspecified)", "growth inhibition": "25.3% (inactive)"}, {"molecule": "O=C(O)C(Cc1ccccc1)C(=O)O", "growth inhibition": "-18.4% (inactive)"}, {"molecule": "CC(C)=NNc1ccc([N+](=O)[O-])cc1[N+](=O)[O-]", "growth inhibition": "-5.75% (inactive)"}, {"molecule": "O=c1[nH]n(-c2ccccc2)c(=O)cc1Cl", "growth inhibition": "3.55% (inactive)"}, {"molecule": "C=CCc1cc(C(C)=O)cc(OC)c1O", "growth inhibition": "-34.4% (inactive)"}]}, {"experiment": "NCI Yeast Anticancer Drug Screen. Data for the mlh1 rad18 strain (AID 175)", "conditions": "S. cerevisiae mlh1 rad18 strain growth inhibition; at 50.0 µM; active compounds read high", "in_short": "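Inhibition values reflect reduced growth of mutant yeast versus vehicle-treated controls following compound exposure; the mutations affect DNA damage repair.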", "values": [{"molecule": "C=CCNC(=O)c1ccc(OC)cc1", "growth inhibition": "5.7% (inactive)"}, {"molecule": "O=C(Nc1cc(-c2ccccc2)[nH]n1)c1ccc(Cl)cc1", "growth inhibition": "-3.3% (inactive)"}, {"molecule": "O=[N+]([O-])c1ccc(N=Nc2ccccc2)cc1", "growth inhibition": "14.8% (inactive)"}, {"molecule": "N=c1c(C(=O)OCc2ccccc2)ncc(CCl)n1O", "growth inhibition": "77.8% (active)"}, {"molecule": "CCOC(=O)c1cc(/C=C/c2ccc(Cl)cc2Cl)on1", "growth inhibition": "-45.5% (inactive)"}, {"molecule": "CC1NC(=O)NC1CCCCCC(=O)O", "note": "(stereo unspecified)", "growth inhibition": "17.3% (inactive)"}, {"molecule": "COc1ccc(C2OC(N)=C(O)C2=O)cc1OC", "note": "(stereo unspecified)", "growth inhibition": "-31.9% (inactive)"}, {"molecule": "Cc1nc2ccccc2c2nnc(SCC(=O)N(Cc3ccccc3)c3ccccc3)n12", "growth inhibition": "2.25% (inactive)"}, {"molecule": "Cc1cc(NC(=O)CSCC(=O)O)no1", "growth inhibition": "-2.75% (inactive)"}, {"molecule": "N#CCCc1ccc(O)cc1", "growth inhibition": "-19.1% (inactive)"}, {"molecule": "Cc1cc(N2CCC(N3CCCC3)CC2)nc(/N=C(\\N)Nc2ccc(Cl)c(Cl)c2)n1", "growth inhibition": "34% (inactive)"}, {"molecule": "OC1OC(COC(c2ccccc2)(c2ccccc2)c2ccccc2)C(O)C(O)C1O", "note": "(stereo unspecified)", "growth inhibition": "-17% (inactive)"}, {"molecule": "NC(N)=Nc1cc2ccccc2c2ccccc12", "growth inhibition": "-4.95% (inactive)"}, {"molecule": "O=C(/C=C/C(=O)c1ccccc1)c1ccccc1", "growth inhibition": "51.1% (inactive)"}, {"molecule": "CSc1[nH]c(=O)ncc1F", "growth inhibition": "-7.45% (inactive)"}, {"molecule": "CCOC(=O)CNN", "growth inhibition": "-30.1% (inactive)"}, {"molecule": "CCC(C)(C)C1CCC(O)CC1", "note": "(stereo unspecified)", "growth inhibition": "1.5% (inactive)"}, {"molecule": "Cc1c(O)cccc1O", "growth inhibition": "-8.3% (inactive)"}, {"molecule": "C/C(=C\\c1cc(Cl)ccc1OCC(=O)O)[N+](=O)[O-]", "growth inhibition": "56.2% (inactive)"}, {"molecule": "COc1cccc(/C=N/NC(=S)NC2CC3CCC2C3)c1O", "note": "(stereo unspecified)", "growth inhibition": "-3.5% (inactive)"}, {"molecule": "Cc1cc(OCCO)cc(C)c1Cl", "growth inhibition": "-12.3% (inactive)"}, {"molecule": "CC(C)CCOC(=O)c1ccccc1", "growth inhibition": "-22.9% (inactive)"}, {"molecule": "COC(=O)/C=C/C(=O)NC(N)=O", "growth inhibition": "-8.05% (inactive)"}, {"molecule": "O=[N+]([O-])c1ccc(O)c(S(=O)(=O)O)c1", "growth inhibition": "4.1% (inactive)"}, {"molecule": "O=c1cc(-c2ccccc2)[nH]c(=S)[nH]1", "growth inhibition": "-9.55% (inactive)"}, {"molecule": "CC(C)C1CCCCC1O", "note": "(stereo unspecified)", "growth inhibition": "6.8% (inactive)"}, {"molecule": "CCOc1ccc(Br)cc1/C=N\\N=C\\c1cc(Br)ccc1OCC", "growth inhibition": "-10.3% (inactive)"}, {"molecule": "CCCNC(=O)c1ccc(S(N)(=O)=O)cc1", "growth inhibition": "-0.25% (inactive)"}, {"molecule": "O=C(O)CNC(=O)c1ccccc1", "growth inhibition": "-47.6% (inactive)"}, {"molecule": "O=C(O)CCC(NC(=O)OCc1ccccc1)C(=O)O", "note": "(stereo unspecified)", "growth inhibition": "-5.15% (inactive)"}, {"molecule": "O=C(N/N=C/c1ccccc1O)Nc1nn[nH]n1", "growth inhibition": "9% (inactive)"}, {"molecule": "CC1CCC(C(=O)O)N1", "note": "(stereo unspecified)", "growth inhibition": "6.65% (inactive)"}, {"molecule": "CCCCNC1(C#N)CCN(Cc2ccccc2)CC1", "growth inhibition": "-5.7% (inactive)"}, {"molecule": "O=C1OC(=O)C2C1C1(Cl)C(Cl)=C(Cl)C2(Cl)C2C(=O)OC(=O)C21", "note": "(stereo unspecified)", "growth inhibition": "-1.75% (inactive)"}, {"molecule": "O=C(O)C(Cc1ccccc1)C(=O)O", "growth inhibition": "-7.2% (inactive)"}, {"molecule": "CC(C)=NNc1ccc([N+](=O)[O-])cc1[N+](=O)[O-]", "growth inhibition": "44.3% (inactive)"}, {"molecule": "O=c1[nH]n(-c2ccccc2)c(=O)cc1Cl", "growth inhibition": "2% (inactive)"}, {"molecule": "C=CCc1cc(C(C)=O)cc(OC)c1O", "growth inhibition": "-19.4% (inactive)"}]}]}
